High-throughput results: PubChem BioAssay, Broad Institute
This is one part of a sample in which hits are shown more often than they occur.
IDE exosite FP: exo-site inhibitors of human insulin-degrading enzyme | 17,000 tested, 6.3% active | P14735 | purified IDE, FL-6b probe fluorescence polarization; stronger effect = lower value | z-score at 20 µM | AID 1259349;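 active means z-score of -3 or lower, meaning strong loss of probe binding signal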;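 further: His-tagged human IDE residues 42-1019 made in E. coli with 30 nM FL-6b probe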
Target sequence (P14735 42-1019 limits assumed): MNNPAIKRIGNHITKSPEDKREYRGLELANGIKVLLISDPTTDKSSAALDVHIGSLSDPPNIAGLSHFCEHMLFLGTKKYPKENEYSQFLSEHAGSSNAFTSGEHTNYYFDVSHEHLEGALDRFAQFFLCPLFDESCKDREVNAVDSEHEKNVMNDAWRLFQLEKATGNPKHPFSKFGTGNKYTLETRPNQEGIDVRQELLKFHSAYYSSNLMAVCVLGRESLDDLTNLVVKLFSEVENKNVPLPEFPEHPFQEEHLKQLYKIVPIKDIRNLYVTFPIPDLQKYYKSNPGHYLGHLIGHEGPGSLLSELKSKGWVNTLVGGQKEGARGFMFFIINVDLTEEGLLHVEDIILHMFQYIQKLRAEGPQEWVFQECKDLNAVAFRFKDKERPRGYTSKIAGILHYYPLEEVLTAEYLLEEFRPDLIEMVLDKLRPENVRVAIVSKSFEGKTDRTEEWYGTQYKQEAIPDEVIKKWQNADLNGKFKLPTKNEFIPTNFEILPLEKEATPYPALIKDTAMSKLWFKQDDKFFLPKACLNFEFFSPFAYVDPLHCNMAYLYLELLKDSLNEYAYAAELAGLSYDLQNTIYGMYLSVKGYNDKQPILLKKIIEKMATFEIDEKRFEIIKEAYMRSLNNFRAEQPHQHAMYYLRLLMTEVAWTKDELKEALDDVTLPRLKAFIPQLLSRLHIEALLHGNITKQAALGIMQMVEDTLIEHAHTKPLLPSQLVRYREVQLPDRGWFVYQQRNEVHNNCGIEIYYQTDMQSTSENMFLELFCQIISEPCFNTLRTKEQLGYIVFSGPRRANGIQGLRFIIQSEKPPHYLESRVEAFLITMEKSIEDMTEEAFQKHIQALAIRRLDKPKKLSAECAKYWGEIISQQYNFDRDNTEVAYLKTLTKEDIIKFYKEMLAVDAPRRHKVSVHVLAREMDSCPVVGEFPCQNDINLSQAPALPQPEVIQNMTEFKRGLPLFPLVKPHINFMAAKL
* marks the source's active call; other numbers are inactive results.

Screening CS(=O)(=O)N1[C@H](C#N)[C@@H](c2ccccc2)[C@H]1CO returned IDE exosite FP 1.36.
`Cc1ccccc1-c1ccc([C@@H]2[C@H](CO)N3CCCCN(C(=O)c4cccnc4)C[C@@H]23)cc1` gave IDE exosite FP -8.42*.
For COCC(=O)N1CCCCN2[C@H](C1)[C@@H](c1ccc(-c3cccc(C)c3)cc1)[C@@H]2CO the results were IDE exosite FP -4.95*.
`O=C(NC1CCCC1)N1CCCCN2[C@H](CO)[C@H](c3ccc(-c4cncnc4)cc3)[C@@H]2C1` gave IDE exosite FP 3.74.
For CC(=O)NC[C@@H]1[C@H](c2ccc(-c3ccccc3)cc2)[C@H](CO)N1C(=O)C1CC1 the results were IDE exosite FP 3.13.
Screening C/C=C/c1ccc([C@@H]2[C@H]3CN(C(=O)Cc4cccnc4)CC(=O)N3[C@H]2CO)cc1 returned IDE exosite FP 0.073.
`CCCC#Cc1ccc([C@H]2[C@@H](CO)N3CCCCN(Cc4ccncc4)C[C@@H]23)cc1` gave IDE exosite FP 0.169.
For O=C(c1cnccn1)N1CC(=O)N2[C@H](CO)[C@H](c3ccc(C4=CCCCC4)cc3)[C@@H]2C1 the results were IDE exosite FP 0.132.
`O=C1CNC[C@@H]2[C@H](c3ccc(C#CC4CCCC4)cc3)[C@@H](CO)N12` gave IDE exosite FP 3.72.
`Cc1ccc(-c2ccc([C@H]3[C@H]4CN(C(=O)CN5CCOCC5)CC(=O)N4[C@H]3CO)cc2)cc1` gave IDE exosite FP 0.399.
For COc1ccc(-c2ccc([C@H]3[C@@H](CO)N4CCCCN(CC5CCOCC5)C[C@@H]34)cc2)cc1 the results were IDE exosite FP 0.852.
For COc1ccc2c3c([nH]c2c1)[C@@H](CO)N(C(=O)c1ccc(F)cc1)CC31CCN(S(=O)(=O)c2cccs2)CC1 the results were IDE exosite FP -0.492.
COc1cccc(-c2ccc([C@@H]3[C@@H](CO)N4C(=O)CN(C(=O)C5CCC5)C[C@H]34)cc2)c1 was read as IDE exosite FP -4.34*.
Screening C[C@H](O)C#Cc1ccc([C@@H]2[C@H]3CN(C(=O)c4cccc(F)c4)CCCCN3[C@H]2CO)cc1 returned IDE exosite FP 4.45.
Screening COc1ccc2c3c(n(C)c2c1)[C@@H](CO)N(Cc1ccccc1OC)CC31CN(C)C1 returned IDE exosite FP -0.117.
Screening CCC(=O)N1CCCCN2[C@H](C1)[C@H](c1ccc(C#Cc3cccnc3)cc1)[C@@H]2CO returned IDE exosite FP -3.45*.
Screening OC[C@@H]1[C@@H](c2ccc(C#Cc3ccccc3)cc2)[C@H]2CN(Cc3cncnc3)CCCCN12 returned IDE exosite FP 0.194.
CC(C)NC(=O)N1CCCCN2[C@H](C1)[C@H](c1ccc(C#C[C@H](C)O)cc1)[C@@H]2CO was read as IDE exosite FP 0.934.
Screening CCC(=O)N1[C@H](CO)[C@H]2c3ccccc3N(S(=O)(=O)c3ccc(F)cc3)C[C@H]21 returned IDE exosite FP 2.89.
For CN(C)C(=O)[C@H]1[C@H](CO)[C@H]2Cn3c(ccc(/C=C/c4ccccc4)c3=O)[C@H]2N1C(=O)c1cccnc1 the results were IDE exosite FP 0.784.
`COCC(=O)N1CCCCN2[C@H](CO)[C@H](c3ccc(-c4ccc(C)cc4)cc3)[C@H]2C1` gave IDE exosite FP 0.0987.
`Cc1noc(C)c1NC(=O)N1C[C@@H](O)COC[C@@H]2O[C@H](CC(=O)NCC3CC3)CC[C@H]21` gave IDE exosite FP -0.106.
Screening OC[C@H]1[C@@H](c2ccc(-c3cccnc3)cc2)[C@@H]2CN(CC3CC3)CCCCN12 returned IDE exosite FP -1.25.
For OC[C@@H]1[C@@H](c2ccccc2)C2(CN(Cc3ccccn3)C2)N1CCC(F)(F)F the results were IDE exosite FP 0.523.
For CCC(=O)N1CCCCN2[C@H](C1)[C@H](c1ccc(-c3ccc(F)cc3)cc1)[C@@H]2CO the results were IDE exosite FP 1.53.
COc1ccc(-c2ccc([C@H]3[C@@H](CO)N4C(=O)CN(C(=O)C5CCCC5)C[C@@H]34)cc2)cc1 was read as IDE exosite FP -2.51.
Screening CN(C)C(=O)c1cccc(-c2ccc([C@H]3[C@H](CO)N4CCCCN(CCC(F)(F)F)C[C@@H]34)cc2)c1 returned IDE exosite FP 4.25.
Screening Cn1cnc(S(=O)(=O)N2CCCCN3[C@H](CO)[C@@H](c4ccc(-c5ccccc5)cc4)[C@@H]3C2)c1 returned IDE exosite FP -9.37*.
`CCCC#Cc1ccc([C@H]2[C@H]3CN(Cc4ccncc4)CCCCN3[C@H]2CO)cc1` gave IDE exosite FP -1.2.
For CCS(=O)(=O)N1CC(=O)N2[C@H](CO)[C@@H](c3ccc(C#CCC4CCCC4)cc3)[C@@H]2C1 the results were IDE exosite FP 1.57.
CN(C)C(=O)c1cccc(-c2ccc([C@H]3[C@H]4CN(C(=O)C5CCCCC5)CC(=O)N4[C@H]3CO)cc2)c1 was read as IDE exosite FP 2.24.
`COCC#Cc1ccc([C@H]2[C@@H](CO)N3CCCCN(S(=O)(=O)c4ccccc4F)C[C@H]23)cc1` gave IDE exosite FP 0.247.
For C[C@H](NC(=O)C[C@H]1CC[C@@H]2[C@@H](COc3ccc(NC(=O)C4CCOCC4)cc3C(=O)N2C)O1)c1ccccc1 the results were IDE exosite FP -0.799.
Screening Cc1ccccc1-c1ccc([C@H]2[C@H]3CN(CC4CCOCC4)CCCCN3[C@H]2CO)cc1 returned IDE exosite FP -6.86*.
For Cc1cccc(-c2ccc([C@H]3[C@@H](CO)N4CCCCN(C(=O)c5ccncc5)C[C@@H]34)cc2)c1 the results were IDE exosite FP -1.74.
Screening N#C[C@@H]1[C@@H](c2ccccc2C2=CCCCC2)[C@H](CO)N1C(=O)CN1CCOCC1 returned IDE exosite FP 0.976.
For COc1cccc(C#Cc2ccc([C@@H]3[C@H]4CN(C(=O)c5ccccc5)CC(=O)N4[C@H]3CO)cc2)c1 the results were IDE exosite FP 3.65.
`OC[C@@H]1[C@@H](c2ccc(/C=C/c3ccccc3)cc2)[C@@H]2CN(Cc3ccncc3)CCCCN12` gave IDE exosite FP -4.98*.
CCCC#Cc1ccc([C@@H]2[C@H](CO)N3CCCCN(CC4CC4)C[C@@H]23)cc1 was read as IDE exosite FP 4.1.
`COc1ccc2c3c([nH]c2c1)[C@@H](CO)N(C(=O)NC(C)C)CC31CCN(C(=O)C2CCCCC2)CC1` gave IDE exosite FP 1.3.
`COc1cccc(S(=O)(=O)N2[C@@H]3CNC[C@H]2C3c2ccc(/C=C/c3ccccc3)cc2)c1` (stereo partly drawn) gave IDE exosite FP 0.219.
`Cc1ccccc1-c1ccc([C@H]2[C@@H](CO)N3CCCCN(CC4CC4)C[C@@H]23)cc1` gave IDE exosite FP -3.48*.
`COc1cccc(-c2ccc([C@@H]3[C@@H](CO)N4CCCCN(C(=O)c5ccc6c(c5)OCO6)C[C@@H]34)cc2)c1` gave IDE exosite FP 0.952.
Screening COc1ccc(S(=O)(=O)N2[C@@H]3CNC[C@H]2C3c2ccc(-c3cccc(OC)c3)cc2)cc1 (stereo partly drawn) returned IDE exosite FP 3.37.
`COc1ccc(C#Cc2ccc([C@@H]3[C@@H](CO)N4CCCCN(C)C[C@H]34)cc2)cc1` gave IDE exosite FP 0.274.
Screening COCC#Cc1ccc([C@@H]2[C@H](CO)N3CCCCN(S(=O)(=O)c4ccccc4C)C[C@@H]23)cc1 returned IDE exosite FP -3.09*.
